This is a sample that favours compounds with a hit; in the whole collection about 7.5% have one here.
SMN2 splice enh – increases expression of the SMN2 splice variant. Potency, µM (series often up to 46.1 µM), inactives show at the top dose activity change, positive = activation, actives largely listed as activators. 210,000 compounds, 2.8% hits. HEK293 SMN2-luciferase splicing reporter, luminescence, 30-36 h; further: % of control where 0% means no effect; nearly all actives have a fitted effect of over 55% in size
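HEK293 cells carry an SMN2 minigene-luciferase reporter in which exon 7 inclusion puts luciferase in frame. Cells were seeded at 2000 cells/well, attached for 10-12 hours, then exposed to compounds for 30-36 hours at 37C before ONE-Glo luminescence.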
Luc counter – Kinase-Glo luciferase inhibition (counter-screen). Kinase-Glo luciferase, ATP luminescence, 8 min. Potency, µM (doses to about 38.3 µM), for inactives: top-dose activity change, negative = inhibition, usual class: inhibitors. 200,000 compounds, 0.28% hits. AID 1379; further: on the % scale 0 is the no-effect control and ±100 the full control effect; nearly all actives have a fitted effect of over 60% in size
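Substrate mix (final 50 mM imidazole pH 7.2, 50 mM KCl, 7 mM MgCl2, 10 uM ATP, 0.01% Tween 20, 0.05% BSA) plus pin-tool compound, then Kinase-Glo detection mix; 8 min ambient, luminescence read.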
FLuc counter – firefly luciferase modulation, counter-screen for miR-21 project; P08659; purified FLuc, Km substrates, luminescence inhibition; Potency, µM (highest dose often 57.5 µM), for inactives: top-dose activity change, negative = inhibition, actives largely listed as inhibitors; 360,000 compounds, 6.9% hits;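 further: plate controls were vehicle for no effect and reference inhibitor for full effect; nearly all actives have a fitted effect of over 55% in size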
Target sequence (P08659 whole entry, looked up): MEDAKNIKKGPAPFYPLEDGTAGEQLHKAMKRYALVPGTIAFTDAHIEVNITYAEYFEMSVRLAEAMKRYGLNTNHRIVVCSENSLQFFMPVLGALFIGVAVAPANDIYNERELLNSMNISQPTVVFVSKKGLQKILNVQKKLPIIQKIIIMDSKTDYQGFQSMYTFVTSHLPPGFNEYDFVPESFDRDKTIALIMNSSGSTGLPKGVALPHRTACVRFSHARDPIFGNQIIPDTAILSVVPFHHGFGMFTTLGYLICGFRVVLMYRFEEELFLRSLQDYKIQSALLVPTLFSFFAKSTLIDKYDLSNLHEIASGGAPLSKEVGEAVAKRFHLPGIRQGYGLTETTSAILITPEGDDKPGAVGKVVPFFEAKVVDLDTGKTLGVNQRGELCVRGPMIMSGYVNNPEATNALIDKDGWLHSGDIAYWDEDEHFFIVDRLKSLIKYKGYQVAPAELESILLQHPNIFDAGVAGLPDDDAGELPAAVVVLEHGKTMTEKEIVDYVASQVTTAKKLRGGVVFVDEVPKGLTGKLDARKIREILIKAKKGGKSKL
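Purified P. pyralis luciferase, 10 nM final, with Km-level 10 uM D-luciferin and 10 uM ATP in 50 mM Tris acetate pH 7.5, 10 mM Mg acetate, 0.01% Tween-20, 0.05% BSA; 6-point qHTS titration about 60 µM downward; luminescence read.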
ELG1 genotox – induces genotoxicity in HEK293T cells with luciferase-tagged ELG1; HEK293T ELG1-luciferase reporter, luminescence, 16 h; Potency, µM (top dose mostly 46 µM), for the others: at the highest dose activity change, positive = activation, actives largely listed as activators; 330,000 compounds, 1.3% hits; AID 504466; further: % of control where 0% means no effect; nearly all actives have a fitted effect of over 60% in size
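Step 1: seed 2,000 HEK293T ELG1-luciferase cells per well. Step 2: add compound or DMSO, incubate 16 hr at 37 °C. Step 3: ONE-Glo, 30 min at room temperature, read luminescence.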
Rab9 prom act – activators of Rab9 promoter | Huh7 Rab9 promoter-luciferase reporter, luminescence, 24 h | Potency, µM (highest dose often 9.22 µM), without a hit: at the top dose activation, negative = inhibition, usual class: activators | 320,000 compounds, 2.8% hits; further: % of control where 0% means no effect; nearly all actives have a fitted effect of over 60% in size
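Steps: seed 1500 Huh7 Rab9-luc cells per well, rest 2 h at 37 °C; add compound in DMSO; incubate 24 h; add luciferase reagent, 10 min ambient; read luminescence.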
NPC1 prom act – activates the NPC1 promoter; 320,000 compounds, 2.4% hits; Huh7 NPC1 promoter luciferase reporter, 24 h; AID 485313; Potency, µM (top dose mostly 9.22 µM), for the others: at the top dose activation, most hits filed as activators; further: % of control where 0% means no effect; nearly all actives have a fitted effect of over 60% in size
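Stably transfected Huh7 (NPC1 promoter→luciferase), 1500 cells/well in Opti-MEM + 10% FBS, 2 h settle, then compound 24 h at 37 °C. Luminescence after 10 min with Amplite reagent.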
Active calls of the source: *; ? = inconclusive; . = no result shown; [ ] = dose if it differs, or a comment. The call rests on the fitted dose curve; in most records, active means well fitted curve in the direction sought with a large enough effect; inconclusive means small, poorly fitted or top-dose-only effect, or another doubt; inactive means no such curve, though single readings can be large; an effect the other way counts as inactive or inconclusive. Potency means the concentration at half of the fitted maximal effect.

SMILES	SMN2 splice enh	Luc counter	FLuc counter	ELG1 genotox	Rab9 prom act	NPC1 prom act
CCOC(=O)CNC(=O)CSc1nnc(NC(=O)c2ccc3c(c2)OCO3)s1	.	.	0.95µM*	3.3µM*	3.2µM*	3.5µM*
O=C(N/N=C/c1ccc(O)cc1)Nc1cccc2nsnc12	.	-2%	12µM*	1%	28%	11%
CC1Cc2ccccc2N1C(=O)CSc1nncn1C (stereo not given)	16%	3%	-1%	1%	6%	-2%
CCn1c(SCC(=O)O)nnc1-c1ccccc1OC	.	-6%	13µM*	23µM*	3.2µM*	4.5µM*
CN1CCCN(Cc2nc(-c3cccc(C(F)(F)F)c3)no2)CC1	.	3%	-2%	1%	2%	-2%
NC(=O)c1cc[n+](CC2=C(C(=O)[O-])N3C(=O)[C@@H](NC(=O)Cc4cccs4)[C@@H]3SC2)cc1	-1%[20.6 µM]	-5%[17.1 µM]	.	.	.	.
CCOC(=O)c1ccc(CSc2nnc(N)s2)cc1	?	-1%	17µM*	23µM*	?	?
Cc1ccc(NC(=O)O/N=C/c2ccc(F)cc2)cc1	.	.	15µM*	?	?	?
N/C(=N\OC(=O)c1cccc(F)c1)c1ccccc1	2%	11µM*	0.67µM*	?	26%	17%
COc1ccccc1N=Nc1ccc(O)c2ncccc12	.	.	6.7µM*	?	-22%	-35%
CCS(=O)(=O)c1ccc(C(=O)Nc2ccccc2OC)c(Cl)c1Cl	-4%	1%	0%	-1%	-2%	-5%
CSc1nncc(-c2ccccc2)n1	7%	-6%	-10%	6%	13%	-1%
CN1CCN(C(=O)/C=C/c2c(F)cccc2Cl)CC1	.	.	-7%	8%	13%	16%
Cc1ccc(S(=O)(=O)O/N=C2/CCCc3occc32)cc1	3%	2%	5%	3%	3%	-4%
CCCCN(C(=O)c1c(CC)noc1C)c1c(N)n(CCCC)c(=O)[nH]c1=O	.	.	2%	-3%	-3%	0%
COc1ccc(C(=O)N2CCOC2CNC(=O)C(=O)NCCc2ccccc2OC)cc1 (stereo not given)	.	.	3%	-1%	7%	0%
NC(=O)C1CCN(c2nc(-c3ccc(N4CCCCC4)nc3)cs2)CC1	.	.	4.8µM*	.	.	.
COc1ccc(/C=N/Nc2nc(Nc3ccccc3)nc(N3CCCCC3)n2)cc1OC	19%	1%	1.1µM*	-7%	?	?
CCOC(=O)N1CCN(Cc2nc3cc(NC(=O)c4ccco4)ccc3n2CC)CC1	.	.	3%	0%	26%	?
COc1cc(CN2CCN(CCCc3ccccc3)C(CCO)C2)cc(OC)c1O (stereo not given)	.	.	5%	-1%	7%	-2%
CCCSCCCNC(=O)Cn1c(-c2cccs2)cc2ccccc21	.	.	-10%	.	.	.
COc1ccc(-c2cn(Cc3ccc(C(N)=O)cc3)c(CCN)n2)cc1	.	.	?	8%	1%	7%
CCCNC(=O)CN1C(=O)c2cccnc2Sc2ccccc21	.	.	-6%	.	.	.
O=C(CCCCl)NC(=S)Nc1ccc(N2CCOCC2)cc1	.	.	-13%	?	1.4µM*	2.8µM*
Cc1ccc(C(=O)NCC(=O)OCc2csc(-c3ccccc3)n2)cc1	?	3%	?	?	-7%	13%
SMILES	SMN2 splice enh	Luc counter	FLuc counter	ELG1 genotox	Rab9 prom act	NPC1 prom act
COc1ccc(NC(=O)Cn2ncc3c([nH]c4ccccc43)c2=O)cc1Cl	.	.	-1%	.	.	.
CC(C)(C)S(=O)(=O)c1cnc(-c2ccccn2)nc1N	.	.	-13%	2%	24%	2%
O=C(Nc1cccc(F)c1)Nc1ccccn1	23%	-1%	13µM*	26%	2.8µM*	3.2µM*
O=C(/C=C/c1ccccc1)Nc1cccc(S(=O)(=O)Nc2ccccc2F)c1	12%	0%	6.7µM*	-3%	-3%	-2%
Nc1c(-c2ccccc2)cnn1-c1ccc(C(=O)O)cc1	3.2µM*	-8%	1.7µM*	?	0.32µM*	?
COc1ccc2oc(=N)c(C(=O)Nc3ccc(C)cc3)cc2c1	.	.	?	11%	?	23%
COc1ccccc1CNC(=O)c1nccnc1CO	.	.	-2%	1%	4%	-2%

Bioassay records deposited in PubChem by National Center for Advancing Translational Sciences (NCATS).
